Sampled rows, rich in hits. Any-hit rate of the full collection: about 1.5%.
Measles CPE = protection of cells from measles virus; protection (pct of control), % at 4 µM; AID 841; 140,000 compounds, 1.5% hits; Measles virus-infected cells, CPE protection, absorbance; in the data active = protection mostly above about 24%, no sharp cut-off; inactive = mostly below about 26%
cytoskel mod = alters cytoskeleton assembly in HUVEC cells. AID 836. 91,000 compounds, 0.18% hits. HUVEC TNFa F-actin phalloidin imaging, high content. inhibition, % at 2 µM;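 active = inhibition above the batch mean plus 3 SD and confirmed as a hit by visual image inspection, cut at about 30% in these data, passing the limit was not always enough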
Large screens that a line does not name were inactive.

COC(=O)c1ccc(C(c2c(N)n(CC(C)C)c(=O)[nH]c2=O)N2CCN(c3ccccc3)CC2)cc1 (stereo unspecified)	none
Cc1cccc(-n2ccnc2SCC(=O)Nc2nnc(C)s2)c1	none
COC(=O)C(Cc1ccccc1)P(=O)(c1ccccc1)c1ccccc1 (stereo unspecified)	none (no result: cytoskel mod)
CCOC(=O)/C=C1\Nc2ccccc2OC1=O	none (no result: cytoskel mod)
CCCn1c(SCC(=O)Nc2cc(S(=O)(=O)N3CCOCC3)ccc2Cl)n[nH]c1=O	none (no result: cytoskel mod)
Cc1c(NS(=O)(=O)c2ccc(N(C)C3CCCCC3)c([N+](=O)[O-])c2)c(=O)n(-c2ccccc2)n1C	none (no result: cytoskel mod)
CC(C)COc1ccc(CSCCNC(=S)Nc2ccccc2)cc1	none
COc1cc(C(=O)OCc2cc3ccccc3[nH]c2=O)cc(OC)c1OC	none
CCCOc1ccc(/C=C/C(=O)Nc2ccc([N+](=O)[O-])cc2)cc1	Measles CPE 51
COc1ccc(-c2nc3ccccc3n2Cc2ccc(C)cc2)cc1	none
O=S(=O)(c1ccc2ccccc2c1)N1CCC(c2nc(-c3ccncc3)no2)CC1	none
S=c1[nH]nc(-c2ccccn2)n1/N=C/c1ccc(Br)s1	none (no result: cytoskel mod)
Cc1ccc(C23CC4CC(CC(C(=O)OCC(=O)NC5CCS(=O)(=O)C5)(C4)C2)C3)cc1 (stereo unspecified)	none (no result: cytoskel mod)
CCCCOc1ccc(/C=C/C(=O)Nc2ccc([N+](=O)[O-])cc2C)cc1	none (no result: cytoskel mod)
CC1Cc2cccc3c(O)c(C(=O)c4nn[nH]n4)c(=O)n1c23 (stereo unspecified)	none (no result: cytoskel mod)
CC(C)NS(=O)(=O)c1ccc(Oc2ncc(C(F)(F)F)cc2Cl)cc1	none
CC(=O)Nc1ccc(-c2csc(NC(=O)C3CCN(S(=O)(=O)c4cccs4)CC3)n2)cc1	Measles CPE 68 (no result: cytoskel mod)
Cc1nc(-c2cccc(NS(=O)(=O)c3cccc4ccccc34)c2)cs1	none
CC(CC(=O)NCC1CCCO1)c1ccccc1 (stereo unspecified)	none (no result: cytoskel mod)
O=C(C1CCCN(S(=O)(=O)c2ccc(F)cc2)C1)N(Cc1cccs1)C1CC1 (stereo unspecified)	Measles CPE 49 (no result: cytoskel mod)
CC(C)=NOc1cc(NC(=O)CCl)cc([N+](=O)[O-])c1	none (no result: cytoskel mod)
Clc1cccc(OCCN2CCN(CCOc3cccc(Cl)c3)CC2)c1	none (no result: cytoskel mod)
O=c1[nH]c(SCc2cccc(F)c2)nc2c1CCCC2	none (no result: cytoskel mod)
Cc1ccc(C)c2c1[nH]c1ccc([N+](=O)[O-])cc12	none
CCCCNC(=O)c1onc(CSc2ccc(C(C)C)cc2)c1C(=O)O	none
CCCOc1ccc(C(=O)NCC(c2ccco2)N(C)C)cc1 (stereo unspecified)	none (no result: cytoskel mod)
CCc1n[nH]c(=S)n1/N=C/c1ccc2c(c1)OCO2	Measles CPE 42
CCCOC(=O)Oc1ccc2c(=O)c(Oc3cc(C)cc(C)c3)coc2c1	Measles CPE 20 (no result: cytoskel mod)
Clc1ccc(Cc2nc(-c3cccnc3)no2)cc1	none
CCC(=O)Nc1cc(ON=C(C)C)cc([N+](=O)[O-])c1	Measles CPE 96 (no result: cytoskel mod)
CCCCOC(=O)Oc1ccc2c(=O)c(Oc3cc(C)cc(C)c3)coc2c1	none (no result: cytoskel mod)
CCOC(=O)c1ccc(CNC(=O)CSc2nnnn2-c2ccc(Cl)cc2)o1	Measles CPE 43
CC(=O)c1c(C(C)=O)c(C)n(NC(=O)c2ccccc2O)c1C	cytoskel mod 76
Cc1cccc(-n2ccnc2SCC(=O)Nc2cc(C)on2)c1	Measles CPE 30
CCCC(=O)N(Cc1cc2ccccc2[nH]c1=O)c1ccccc1OC	Measles CPE 38
CC(=O)Nc1cccc(OCc2ccc(S(=O)(=O)Cc3ccccc3)cc2)c1	none (no result: cytoskel mod)
O=C(C1CCCN(S(=O)(=O)c2ccc(F)cc2)C1)N1CCCC1 (stereo unspecified)	none
CCOC(=O)N1CCC2(CC1)C(C#N)=C(N)OC1=C2C(=O)CC(C)C1 (stereo unspecified)	none (no result: cytoskel mod)
Clc1ccc(-c2nc3ccccc3n2OCc2ccccc2)cc1	Measles CPE 39
COc1ccccc1N(CC(O)COc1ccccc1C)S(=O)(=O)c1ccccc1 (stereo unspecified)	none (no result: cytoskel mod)
Cc1ccc(N(CC(O)COCc2ccco2)S(=O)(=O)c2ccc(C)cc2)cc1 (stereo unspecified)	Measles CPE 46
Cc1ccc(N(C(=O)CCl)C(C(=O)NC2CCCCC2)c2cccnc2)cc1C (stereo unspecified)	none (no result: cytoskel mod)
COc1ccc(NC(=O)CSc2nc3c(c(=O)n2-c2ccccc2OC)SCC3)cc1	none
O=C(Nc1ccccc1)OC1CCC2CC1CCC2OC(=O)Nc1ccccc1 (stereo unspecified)	none (no result: cytoskel mod)
COCCC(=O)NNS(=O)(=O)c1ccc(Cl)cc1	none (no result: cytoskel mod)
Cn1c(=S)n(/N=C/c2ccc3c(c2)OCO3)c2ccccc21	none
Cn1cccc1CC(=O)NNC(=O)Nc1cccc(Cl)c1	none (no result: cytoskel mod)
O=S(=O)(Nc1ccccc1)c1ccc(Oc2ncc(C(F)(F)F)cc2Cl)cc1	Measles CPE 41
O=C(c1cccs1)N(Cc1ccco1)c1nc(-c2ccc(F)cc2)cs1	none
COc1cc2c(cc1OC)C(c1ccc3c(c1)OCO3)C1=C(CC(C)(C)CC1=O)N2 (stereo unspecified)	Measles CPE 25
O=C(NNS(=O)(=O)c1cc(Cl)cc(Cl)c1)c1sccc1-n1cccc1	none
CC(=O)N/C(=C/c1ccc2c(c1)OCO2)C(=O)NCCO	none (no result: cytoskel mod)
CCCn1c(N)c(C(c2ccc(C(=O)OC)cc2)N2CCN(c3ccccc3)CC2)c(=O)[nH]c1=O (stereo unspecified)	Measles CPE 42
CCCCC(CCC(=O)NNC(=O)Cc1ccccc1)C(=O)O (stereo unspecified)	none (no result: cytoskel mod)
COc1ccccc1-n1c(SCC(=O)NC2CCCCC2)nc2c(c1=O)SCC2	Measles CPE 54
COc1cccc(C2C3=C(CC(C)(C)CC3=O)Nc3cc4c(cc32)OCO4)c1 (stereo unspecified)	none
COC(=O)c1c(NC(=O)COC(=O)[C@@H](NS(=O)(=O)c2ccc(C)cc2)C(C)C)sc2c1CCC2	none (no result: cytoskel mod)
CCC1=NN2C(=N)/C(=C/c3c(C)nn(-c4ccccc4)c3Cl)C(=O)N=C2S1	Measles CPE 71 (no result: cytoskel mod)
COc1ccc(/C=C/C(=O)Nc2cccc(N3CCOCC3)c2)cc1OC	none (no result: cytoskel mod)
CS(=O)(=O)N1N=C(c2ccco2)CC1c1ccc(Cl)cc1 (stereo unspecified)	none (no result: cytoskel mod)
CCCC(=O)N(Cc1cc2cc(C)ccc2[nH]c1=O)c1ccccc1OC	none
O=C1NC2(CCc3ccccc3C2)C(=O)N1CCOc1cccc(Cl)c1 (stereo unspecified)	Measles CPE 23 (no result: cytoskel mod)
Cc1ccc(S(=O)(=O)N2CCCCC2)cc1NS(=O)(=O)c1cccc(C(=O)O)c1	none (no result: cytoskel mod)
CCCN(CCC)CC(O)CN(c1ccccc1)S(=O)(=O)c1ccc(C)cc1 (stereo unspecified)	none
CN(C)CCCN(C(=O)c1cccs1)c1nc(-c2ccccc2)cs1	Measles CPE 40
COc1cc(C(=O)N(Cc2ccco2)Cc2cc3ccccc3[nH]c2=O)cc(OC)c1OC	cytoskel mod 35
Cc1ccc(/C=N\NC(=O)C2CN(S(=O)(=O)c3ccccc3)CCN2S(=O)(=O)c2ccccc2)cc1 (stereo unspecified)	none (no result: cytoskel mod)
c1ccc(NCC2OCc3ccccc3CO2)cc1	none (no result: cytoskel mod)
O=C(CSc1ccc2ccccc2c1)Nc1nc2ccccc2[nH]1	Measles CPE 42 (no result: cytoskel mod)
CCOC(=O)NC(=O)CSc1nnnn1-c1ccc(Cl)cc1	none
O=C(COc1ccccc1)Nc1nc2ccccc2[nH]1	none
Cc1cc(OCc2cn3cccnc3n2)ccc1Cl	none (no result: cytoskel mod)
CCCn1c(SCC(=O)Nc2cc(S(=O)(=O)N3CCOCC3)ccc2OC)n[nH]c1=O	Measles CPE 50 (no result: cytoskel mod)
CC(=O)c1cccc(NC(=O)C2CCN(S(=O)(=O)c3cccs3)CC2)c1	none (no result: cytoskel mod)
CCC1=NN2C(=N)/C(=C\c3ccc(SCc4ccco4)o3)C(=O)N=C2S1	none

Screening results: PubChem, several laboratories
